Assay results published in PubChem BioAssay.

Experiment: probe aDKK1 binding to arrayed compounds – biochemical, biotinylated probe, 635/667 nm fluorescence, primary screen (AID 1099);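 also: score merges 667nm spot fluorescence with signal to noise across triplicate slides; reference of the scale not given here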
Settings: small-molecule microarray, higher = more signal

Question: For `CO[C@H]1COC(=O)CC=C[C@@H](C)COC(=O)[C@H]2CCCN2C(=O)CC=C[C@H]1C`, which composite z-score is on record?
Answer: The composite z-score was -0.268.

Question: With `CC(C)=CCCC(C)=CCON=C1[C@H]2CCn3c(=O)n(-c4ccccc4)c(=O)n3[C@H]2[C@H](O)[C@@H]2O[C@H]12` as the molecule, how does the composite z-score read?
Answer: The composite z-score was -0.229.

Question: Which composite z-score does the source give for `COc1ccc(O[C@H]2C=C[C@@H](c3ccccc3)O[C@@H]2COC(=O)NCc2cccc3ccccc23)cc1` here?
Answer: The composite z-score was 0.0187.

Question: With `C#CCCCON=C1[C@H]2CCn3c(=O)n(Cc4cc5c(cc4Cl)OCO5)c(=O)n3[C@H]2[C@H](O)[C@@H]2O[C@H]12` as the molecule, how does the composite z-score read?
Answer: Its composite z-score is -0.23.

Question: For `COC(=O)[C@@H]1CC[C@H](C)[C@@H](c2ccc(C)cc2)N1C(=O)c1ccc(C=NOC[C@@H](O)[C@H]2O[C@@H]3OC(C)(C)O[C@@H]3[C@H]2O)cc1`, which composite z-score is on record?
Answer: The composite z-score was 0.0861.

Question: For `CCOC(=O)[C@H](CC(C)C)NC(=O)CCC1CC(OC(=O)NCc2ccc3c(c2)OCO3)CC2(CCCC(COC(=O)NCCc3ccc(Cl)cc3)O2)O1` (stereo partly specified), which composite z-score is on record?
Answer: The composite z-score was -0.0218.

Question: With `CCOC(=O)[C@H](Cc1ccccc1)NC(=O)CCC1CC(OC(=O)NCCc2ccc(F)cc2)CC2(CCCC(COC(=O)NCCOc3ccccc3)O2)O1` (stereo partly specified) as the molecule, how does the composite z-score read?
Answer: Its composite z-score is -0.119.

Question: With `CC(C)=NOC(C)CN1CCCc2nc(C)c(C)cc21` (stereo unspecified) as the molecule, how does the composite z-score read?
Answer: The composite z-score was -0.446.

Question: For `CCOC(=O)[C@H](Cc1ccccc1)NC(=O)CCC1CC(OC(=O)NCc2ccc3c(c2)OCO3)CC2(CCCC(COC(=O)NCCOC)O2)O1` (stereo partly specified), which composite z-score is on record?
Answer: Its composite z-score is -0.219.

Question: Which composite z-score does the source give for `CC(CCC(=O)OC[C@H]1O[C@H](C#Cc2ccccc2)C=C[C@@H]1Oc1ccc(C)cc1)=NO[C@H](C)c1cn([C@@H]2COC[C@H]2O)nn1` here?
Answer: Its composite z-score is -0.2.

Question: For `CCN1C(C)=C(C(=O)OC)[C@@H](c2ccccc2)N2C(=O)[C@](O)(C(=O)OC)CC(C(C)=O)=C12`, which composite z-score is on record?
Answer: The composite z-score was -0.324.

Question: With `CCOC(=O)CCN1C(=O)[C@H]2[C@H]3[C@H](O)[C@H](O)CC(=NO[C@@H]4O[C@H](CO)[C@@H](O)[C@H](O)[C@H]4O)[C@H]3CC[C@H]2C1=O` as the molecule, how does the composite z-score read?
Answer: Its composite z-score is 0.198.

Question: With `CCC1=NOC(CCC2CC(OC(=O)NCc3cccc4c3OCO4)CC3(CCCC(COC(=O)NCCc4ccc(Cl)cc4)O3)O2)C1` (stereo unspecified) as the molecule, how does the composite z-score read?
Answer: Its composite z-score is -0.0936.

Question: For `CC(C)=CCCC(C)=CCON=C1C[C@@H](O)[C@@H](O)[C@@H]2[C@@H]3C(=O)N(C4CCCCC4)C(=O)[C@@H]3CC[C@H]12`, which composite z-score is on record?
Answer: Its composite z-score is -0.107.

Question: Which composite z-score does the source give for `COC(=O)[C@@H]1CC[C@H](C)[C@@H](c2ccc(C)cc2)N1C(=O)c1ccc(C=NO[C@@H](C)c2cc(-c3c(C)cc(C)cc3C)no2)cc1` here?
Answer: The composite z-score was -0.12.

Question: With `CCN1C(=O)[C@H]2[C@H]3[C@H](O)[C@H](O)CC(=NO[C@H](C)c4cn([C@@H]5COC[C@H]5O)nn4)[C@@H]3CC[C@H]2C1=O` as the molecule, how does the composite z-score read?
Answer: The composite z-score was -0.19.

Question: For `CC(C)=NOC[C@@H](O)[C@H]1O[C@@H]2OC(C)(C)O[C@@H]2[C@H]1O`, which composite z-score is on record?
Answer: Its composite z-score is -0.0464.

Question: With `COc1ccc(COC(=O)NN=C2C[C@@H](O)[C@@H](O)[C@@H]3[C@@H]4C(=O)N(C[C@@H]5CCCO5)C(=O)[C@@H]4CC[C@@H]23)cc1` as the molecule, how does the composite z-score read?
Answer: The composite z-score was -0.288.

Question: Which composite z-score does the source give for `COc1ccc(O[C@H]2C=C[C@@H](c3ccccc3)O[C@@H]2CON=C(C)CCN2CCCc3nc(C)c(C)cc32)cc1` here?
Answer: Its composite z-score is -0.325.

Question: With `CCc1cc2c(nc1CC)CCN(CCC(C)=NOCC[C@@H]1C=C[C@H](OC(C)=O)[C@@H](COC(C)=O)O1)C2` as the molecule, how does the composite z-score read?
Answer: Its composite z-score is 0.0092.

Question: With `CCOC(=O)[C@H](CC(C)C)NC(=O)CCC1CC(OC(=O)NCCc2ccc(F)cc2)CC2(CCCC(COC(=O)NCCCN3CCCC3=O)O2)O1` (stereo partly specified) as the molecule, how does the composite z-score read?
Answer: Its composite z-score is -0.234.

Question: With `COc1ccc(COC(=O)NN=C2C[C@@H](O)[C@@H](O)[C@@H]3[C@@H]4C(=O)N(Cc5ccc6c(c5)OCO6)C(=O)[C@@H]4CC[C@H]23)cc1` as the molecule, how does the composite z-score read?
Answer: The composite z-score was 1.16.

Question: Which composite z-score does the source give for `CC(CCN1CCCCc2nc(C)c(C)cc21)=NOC[C@@H](O)[C@H]1O[C@@H]2OC(C)(C)O[C@@H]2[C@H]1O` here?
Answer: Its composite z-score is -0.32.

Question: For `O=C1[C@H]2CCn3c(=O)n(-c4ccccc4)c(=O)n3[C@H]2[C@H](O)[C@@H]2O[C@H]12`, which composite z-score is on record?
Answer: The composite z-score was -0.418.

Question: For `CC(C)=NO[C@H](C)c1cn([C@@H]2COC[C@H]2O)nn1`, which composite z-score is on record?
Answer: The composite z-score was -0.0146.

Question: For `CC(CCN1CCc2nc(-c3ccccc3)c(-c3ccccc3)cc2C1)=NO[C@@H](C)c1cc(-c2c(C)cc(C)cc2C)no1`, which composite z-score is on record?
Answer: Its composite z-score is -0.0029.

Question: Which composite z-score does the source give for `CC(C)CN1CCc2nc(-c3ccccc3)c3c(c2C1)CO[C@@H](C)C3` here?
Answer: Its composite z-score is 0.264.

Question: With `CCOC(=O)CCN1C(=O)[C@H]2[C@H]3[C@H](O)[C@H](O)CC(=NOCC=C(C)CCC=C(C)C)[C@@H]3CC[C@H]2C1=O` as the molecule, how does the composite z-score read?
Answer: The composite z-score was 0.333.

Question: For `CON=C[C@@H](OC)[C@H](C)C=CCC(=O)OC`, which composite z-score is on record?
Answer: Its composite z-score is -0.171.

Question: Which composite z-score does the source give for `CCOC(=O)CCN1C(=O)[C@H]2[C@H]3[C@H](O)[C@H](O)CC(=NO[C@@H]4O[C@H](CO)[C@@H](O)[C@H](O)[C@H]4O)[C@@H]3CC[C@H]2C1=O` here?
Answer: The composite z-score was -0.188.

Question: For `CC(CCN1CCCc2nc(C)c(C)cc21)=NO[C@H](C)c1cn([C@@H]2COC[C@H]2O)nn1`, which composite z-score is on record?
Answer: The composite z-score was -0.156.

Question: With `CC(C)(C)N1C(=O)[C@H]2[C@H]3[C@H](O)[C@H](O)CC(=NOC[C@@H](O)COCc4ccco4)[C@H]3CC[C@H]2C1=O` as the molecule, how does the composite z-score read?
Answer: Its composite z-score is 0.486.

Question: With `CCOC(=O)CCN1C(=O)[C@H]2[C@@H]3C(=CC[C@H]2C1=O)C(=O)[C@H]1O[C@H]1[C@H]3O` as the molecule, how does the composite z-score read?
Answer: The composite z-score was -0.33.

Question: For `COc1ccc(COC(=O)NN=C2C[C@@H](O)[C@@H](O)[C@@H]3[C@@H]4C(=O)N(C[C@@H]5CCCO5)C(=O)[C@@H]4CC[C@H]23)cc1`, which composite z-score is on record?
Answer: The composite z-score was 1.

Question: For `CCN1C(=O)[C@H]2[C@H]3[C@H](O)[C@H](O)CC(=NOCC(C)C)[C@H]3CC[C@H]2C1=O`, which composite z-score is on record?
Answer: The composite z-score was -0.311.

Question: With `CC(C)=CCCC(C)=CCON=C1C[C@@H](O)[C@@H](O)[C@@H]2[C@@H]3C(=O)N(Cc4ccc5c(c4)OCO5)C(=O)[C@@H]3CC[C@H]12` as the molecule, how does the composite z-score read?
Answer: Its composite z-score is -0.101.
